Screening results deposited in PubChem by several laboratories.
SRC3 inh = SRC3 coactivator transcriptional activity inhibitors, primary screen, cell-based, luminescence; HEK293 GAL4-SRC3 luciferase reporter; 360,000 tested, 0.17% active; Nuclear receptor coactivator 3 (Homo sapiens), Q9Y6Q9; inhibition, % at 3.6 µM;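 active means inhibition above a per-campaign cutoff, the mean of all compounds plus 3 SD, cut at about 60% in these data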;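 further: higher means less SRC3-driven luciferase light from the GAL4 reporter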
Target sequence (Q9Y6Q9 whole entry, looked up, the tested form may be a part): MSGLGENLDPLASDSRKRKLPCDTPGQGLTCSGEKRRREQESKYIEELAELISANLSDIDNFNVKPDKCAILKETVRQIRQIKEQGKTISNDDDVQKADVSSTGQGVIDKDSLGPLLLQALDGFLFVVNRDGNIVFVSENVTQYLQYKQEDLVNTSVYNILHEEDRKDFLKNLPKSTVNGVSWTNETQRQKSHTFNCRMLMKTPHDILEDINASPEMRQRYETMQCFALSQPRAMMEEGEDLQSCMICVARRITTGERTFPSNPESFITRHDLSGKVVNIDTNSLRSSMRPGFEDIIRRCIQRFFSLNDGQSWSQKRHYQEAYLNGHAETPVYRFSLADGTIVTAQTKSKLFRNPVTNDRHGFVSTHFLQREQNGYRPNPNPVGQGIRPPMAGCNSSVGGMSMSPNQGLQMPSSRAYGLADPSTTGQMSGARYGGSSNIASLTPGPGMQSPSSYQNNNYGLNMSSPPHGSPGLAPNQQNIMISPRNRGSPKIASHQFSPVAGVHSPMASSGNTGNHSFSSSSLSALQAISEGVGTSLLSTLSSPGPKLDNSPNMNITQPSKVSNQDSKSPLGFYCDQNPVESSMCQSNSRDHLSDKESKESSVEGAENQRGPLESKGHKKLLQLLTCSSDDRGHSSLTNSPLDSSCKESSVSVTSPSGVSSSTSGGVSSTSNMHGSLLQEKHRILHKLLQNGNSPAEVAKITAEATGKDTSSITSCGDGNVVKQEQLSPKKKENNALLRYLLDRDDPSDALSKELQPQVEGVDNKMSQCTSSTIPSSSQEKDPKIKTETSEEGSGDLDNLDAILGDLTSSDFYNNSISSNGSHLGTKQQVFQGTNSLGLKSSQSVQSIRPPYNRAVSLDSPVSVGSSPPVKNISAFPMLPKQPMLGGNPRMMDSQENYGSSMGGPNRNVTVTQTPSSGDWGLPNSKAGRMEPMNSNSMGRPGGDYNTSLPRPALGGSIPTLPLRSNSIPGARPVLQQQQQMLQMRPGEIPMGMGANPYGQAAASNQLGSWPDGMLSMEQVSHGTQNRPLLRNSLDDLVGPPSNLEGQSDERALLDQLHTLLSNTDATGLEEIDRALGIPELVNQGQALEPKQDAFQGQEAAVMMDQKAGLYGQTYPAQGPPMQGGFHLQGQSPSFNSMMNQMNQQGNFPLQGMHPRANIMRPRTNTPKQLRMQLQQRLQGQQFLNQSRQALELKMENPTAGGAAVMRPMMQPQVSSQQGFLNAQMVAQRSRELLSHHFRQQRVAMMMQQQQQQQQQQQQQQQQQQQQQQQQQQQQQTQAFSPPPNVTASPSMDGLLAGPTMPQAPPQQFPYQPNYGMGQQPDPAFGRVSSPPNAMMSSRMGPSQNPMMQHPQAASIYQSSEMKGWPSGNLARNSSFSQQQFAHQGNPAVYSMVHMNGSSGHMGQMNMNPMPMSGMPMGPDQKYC
SRC1 inh = SRC1 coactivator transcriptional activity inhibitors, primary screen, cell-based, luminescence; Nuclear receptor coactivator 1 (Homo sapiens), Q15788; HEK293 GAL4-SRC1 luciferase reporter; inhibition, % at 3.6 µM; 360,000 tested, 0.12% active; AID 588354, 2011;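 active means inhibition above the campaign mean plus 3 SD, with each screening campaign given its own cutoff, cut at about 60% in these data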
COUP-TFII inh = NR2F2 transcriptional activity inhibitors, primary screen, cell-based, luciferase reporter, HEK293T, luminescence; HEK293T NGFI-A luciferase reporter; inhibition, % at 8.6 µM; 370,000 tested, 0.7% active;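 active means inhibition above a per-plate cutoff, mean inhibition of test wells between control levels plus 3 SD, cut at about 38% in these data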;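 further: cells cotransfected with COUP-TFII expression vector driving the NGFI-A reporter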
LRH-1 inv ag = LRH-1 (NR5A2) inverse agonists, primary screen, cell-based, luminescence, HEK293T, StAR-luciferase reporter; Nuclear receptor subfamily 5 group A member 2 (Homo sapiens), O00482; LRH-1 transfected, 24 h; inhibition, % at 3.6 µM; 360,000 tested, 0.13% active; AID 602396, 2012;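 active means inhibition above the mean inhibition of all tested compounds plus 3 SD, cut at about 73% in these data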
NCOA2 inhibitor = inhibition of GAL4-SRC2 driven luciferase reporter, primary screen, SRC2 inhibitor project, cell-based, luminescence | Nuclear receptor coactivator 2 (Homo sapiens), Q15596 | HEK293 GAL4-SRC2 luciferase reporter | inhibition, % at 9 µM | 370,000 tested, 0.17% active | AID 651957, 2012;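 active means inhibition above the mean inhibition of all tested compounds plus 3 SD, set per campaign, cut at about 52% in these data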
Gli-Sufu block = Gli-Sufu pathway antagonists, primary screen, luciferase luminescence, Sufu-KO-LIGHT cells, uHTS; Sufu-KO-LIGHT fibroblasts, Gli luciferase reporter luminescence; inhibition, % at 5 µM; 340,000 tested, 0.74% active;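 active means inhibition above about 55%, limit read from the data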
Gli-Sufu confirm = Gli-SUFU pathway antagonists, confirmation, single concentration, luciferase luminescence, Sufu-KO-LIGHT cells; Gli luciferase reporter; 2,500 tested, 40% active; AID 602428, 2012; inhibition, % at 5 µM; shares compounds with Gli-Sufu block;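 active means mean inhibition at 5 µM reaching about 45%, limit read from the data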
SufuKO cytotox = cytotoxicity in Sufu-KO-LIGHT cells, confirmation, cytotoxicity control for Gli-SUFU antagonist project, cell-based, ATP luminescence, single concentration; shares compounds with Gli-Sufu block; cytotoxicity, % at 5 µM; 2,500 tested, 32% active; AID 651994, 2013;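 active means mean cytotoxicity at 5 µM above about 25%, limit read from the data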;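 further: cells exposed to compound overnight for roughly 16 to 18 hours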
Wnt3a counter = Wnt3a reporter signal inhibition, confirmation, counter-screen for Gli-SUFU antagonist project, Wnt-LIGHT cells, luminescence, single concentration; shares compounds with Gli-Sufu block; Wnt3a-driven luciferase reporter; AID 651995, 2013; inhibition, % at 6.25 µM; 2,500 tested, 20% active;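 active means mean inhibition above about 25%, limit read from the data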
Hits are given with their value; i = inactive; nt = not tested or not shown. In the library only some 1.3% were active in any assay of this set; here they are far more common.

SMILES | SRC3 inh | SRC1 inh | COUP-TFII inh | LRH-1 inv ag | NCOA2 inhibitor | Gli-Sufu block | Gli-Sufu confirm | SufuKO cytotox | Wnt3a counter
CCCc1cc(=O)oc2cc(C)cc(OCC(=O)N3CCC(C(=O)O)CC3)c12 | i | i | i | i | i | i | i | i | i
C[C@H]1C2CC(OC(=O)Nc3ccc4c(c3)OCO4)C(C2)[C@H]2CCCCN21 (stereo partly drawn) | nt | nt | i | nt | i | nt | nt | nt | nt
CC(=O)C1=C(C)N(Cc2ccc(Cl)cc2)C(=S)NC1c1cccc(Br)c1 (stereo not drawn) | nt | nt | i | nt | i | nt | nt | nt | nt
COCCCNC(=S)N1CCN(S(=O)(=O)c2ccc(OC)cc2)CC1 | i | i | i | i | i | 69.1 | i | i | i
C[C@@H]1Cn2cnc(C(=O)N(C)Cc3ccccc3)c2C(=O)N1 | nt | nt | i | nt | i | nt | nt | nt | nt
O=C(CSc1nc2ccccc2c(=O)n1-c1ccccc1)N1CCc2ccccc2C1 | i | i | i | i | i | 66.7 | 73.8 | 39.6 | i
CC(=O)Nc1ccc(N/C(N)=N/c2nc(C)cc(C)n2)cc1 | i | i | i | i | i | i | nt | nt | nt
Cc1ccccc1/C=N/Nc1ccnc2cc(Cl)ccc12 | i | i | i | i | i | i | nt | nt | nt
COc1ccc(C(=O)c2[nH]c(N)c(C(=O)NCCc3c[nH]c4ccccc34)c2-c2ccc(OC)c(OC)c2)cc1 | nt | nt | i | i | i | nt | nt | nt | nt
CC1CCCN(C(=O)Nc2ccc([N+](=O)[O-])cc2)C1 (stereo not drawn) | nt | nt | i | nt | i | nt | nt | nt | nt
COc1ccc(COC(=O)N/N=C(\C)CC(=O)Nc2c(C)cc(C)cc2C)cc1 | i | i | i | i | i | 99.4 | i | i | i
CC1(C)C2CCC1(C)C(OCC[N+](C)(C)CC(=O)OC1CCCCC1)C2 (stereo not drawn) | i | i | i | i | i | 78.8 | 74.8 | 32.2 | i
CCOc1ccccc1NC(=O)C(=O)N/N=C/c1cc(Br)ccc1O | i | i | i | i | i | 56.0 | 63.3 | 38.8 | 58.5
Cc1cc(N2CCN(c3nc(-c4ccc([N+](=O)[O-])cc4)cs3)CC2)c2ccccc2n1 | i | i | i | i | i | 63.1 | i | i | i
CC1(C)CC(=O)c2c(noc2-c2ccccc2)C1 | i | i | i | i | i | 75.2 | i | 28.4 | i
N#CCC(=O)Nc1ccc(C(=O)OCC(=O)C23CC4CC(CC(C4)C2)C3)cc1 | i | i | i | i | i | i | nt | nt | nt
COC(=O)C1=C(C)N(Cc2ccc(Br)cc2)C(=S)NC1c1ccccc1 (stereo not drawn) | nt | nt | i | nt | i | nt | nt | nt | nt
CCSc1nsc(NC(=O)Nc2ccccc2F)n1 | i | i | i | i | i | i | nt | nt | nt
COc1cc(C(=O)N/N=C(\c2ccccc2)c2ccccn2)cc(OC)c1OC | i | i | i | i | i | 92.5 | 84.3 | 37.7 | 57.3
CCCCOc1ncnc2c1[nH]c1ccc(OCC)cc12 | i | i | i | i | i | i | nt | nt | nt
Cc1ccc(C)c(NC(=O)CN(C)C(=O)CSCc2c(C)noc2C)c1 | i | i | i | i | i | i | nt | nt | nt
CCOc1ccc(NC(=O)CN2C(=O)c3cccc4cccc2c34)cc1 | nt | nt | i | nt | i | nt | nt | nt | nt
Cc1cc(-c2cccnc2)c(C#N)c(SCc2cccc(F)c2)n1 | i | i | i | i | i | i | i | i | i
Cc1ccc(Cl)cc1NC(=O)N(C)CCOC(=O)Nc1cccc(Cl)c1 | nt | nt | i | nt | i | nt | nt | nt | nt
CC(=O)N1CCCc2cc(S(=O)(=O)N3CCCC(C(=O)N4CCN(c5cc(C)ccc5C)CC4)C3)ccc21 (stereo not drawn) | i | i | i | i | i | i | nt | nt | nt
SMILES | SRC3 inh | SRC1 inh | COUP-TFII inh | LRH-1 inv ag | NCOA2 inhibitor | Gli-Sufu block | Gli-Sufu confirm | SufuKO cytotox | Wnt3a counter
Cc1ccc(-c2cc(-c3nnc(SCC(=O)NC4CCCCC4)n3N)[nH]n2)cc1 | nt | nt | i | nt | i | nt | nt | nt | nt
OCCC1CN(Cc2cc(F)ccc2F)CCN1CCCc1ccccc1 (stereo not drawn) | i | i | i | i | i | i | i | i | i
O=C(O)c1cc2c(ncc3c(=O)n(-c4ccccc4)[nH]c32)s1 | i | i | i | i | i | nt | nt | nt | nt
NC(=O)c1cc([N+](=O)[O-])ccc1NCc1ccc(F)cc1 | i | i | i | i | i | i | nt | nt | nt
Cc1ccc(C(=O)O)cc1-n1c(=O)n(Cc2ccccc2)c(=O)c2[nH]cnc21 | i | i | i | i | i | i | nt | nt | nt
COc1ccc(C(=O)CSc2nnc(-c3ccccn3)n2-c2ccccc2)cc1 | nt | nt | i | nt | i | nt | nt | nt | nt
CCOC(=O)[C@]12CCCC=C1N(CCc1ccc(OC)c(OC)c1)C(=O)[C@H](CC(=O)NCCCCc1ccccc1)C2 | nt | nt | i | i | i | nt | nt | nt | nt
COc1cc(Cl)cc(CN2CCC(CCC(=O)NC3CC3)CC2)c1OC | i | i | i | i | i | i | nt | nt | nt
C[n+]1ccc(/C=C/c2ccccc2O)c2ccccc21 | i | i | i | i | i | i | nt | nt | nt
O=C(N[C@H](Cc1ccccc1)C(=O)NCc1ccc(OC(F)(F)F)cc1)[C@H]1O[C@@H](n2ccc(=O)[nH]c2=O)[C@H](O)[C@@H]1O | nt | nt | i | nt | i | nt | nt | nt | nt
CCOc1ccccc1NC(=O)CCn1ccnc1 | i | i | i | i | i | 57.8 | i | i | i
CCOC(=O)C1(CCCc2ccccc2)CCN(Cc2nccn2CC)CC1 | i | i | i | i | i | i | i | i | i
CN(C)c1ccc(-c2n(C)c3ccccc3[n+]2C)cc1 | i | i | i | i | i | 80.4 | 82.2 | 35.5 | 27.4
Clc1ccc(-c2c[n+](Cc3cccc(Cl)c3)c3n2CCC3)cc1 | i | i | i | i | i | i | 51.1 | 28.9 | i
CC(=O)C1=C(C)N(Cc2ccc(Br)cc2)C(=S)NC1c1cccc(Cl)c1 (stereo not drawn) | nt | nt | i | nt | i | nt | nt | nt | nt
CCOC(=O)N1CCN(c2ncnc3c2[nH]c2ccc(OC)cc23)CC1 | i | i | i | i | i | i | nt | nt | nt
COc1cc(C(=O)N/N=C(\C)c2ccccn2)cc(OC)c1OC | i | i | i | i | i | i | nt | nt | nt
Cc1ccc(N2CC(c3nc4ccccc4[nH]3)CC2=O)c(C)c1 (stereo not drawn) | i | i | i | i | i | i | i | i | i
Clc1ccc(C[n+]2cc(-c3ccccc3)n3c2CCC3)cc1Cl | i | i | i | i | i | 59.2 | 51.0 | 37.5 | i
